# Reference: PubChem BioAssay (Tox21)
# Inconclusive results are not listed. A number with no mark means an inactive call. Unless noted, calls follow the shape of the full dose curve.
# Assay: qHTS assay to identify small molecule agonists of the NFkB signaling pathway - cell viability counter screen (AID 1159515); also: nearly all actives have a fitted effect of over 55% in size
# Conditions: NFkB-bla ME-180 viability, CellTiter-Glo luminescence, 5 h; series mostly up to 61 µM; activity, negative = cytotoxic: at the top concentration
# Summary of the method: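 Using the same wells as the NFkB reporter read, ME-180 NFkB-bla cells given compounds for 5 hr were assessed for viability via CellTiter-Glo, with luminescence taken after a 30 min room-temperature incubation.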
# % is scaled to controls: 0 for no effect and ±100 for the full control effect.
row,Structure (SMILES),"activity, negative = cytotoxic"
1,Cc1nc(C)c(C)nc1C,5.28%
2,Cc1cc(C)c(C)c(O)c1,1.52%
3,Cc1ccc(S(=O)(=O)NC(=O)NC2CCCC2)cc1,-6%
4,OCCc1ccncc1,-0.206%
5,C=C(C)C(=O)OCCCCCCCCCCOC(=O)C(=C)C,1.26%
6,CCC1=C(C)CN(C(=O)NCCc2ccc(S(=O)(=O)NC(=O)NC3CCC(C)CC3)cc2)C1=O (stereo not drawn),-30.9%
7,Cc1ccc(Cl)c(OCC(O)CNC(C)(C)C)c1 (stereo not drawn),-0.237%
8,O=C(C1CCCCC1)N1CC(=O)N2CCCc3ccccc3C2C1 (stereo not drawn),-5.83%
9,N#CCCCC(C#N)CCC#N (stereo not drawn),1.06%
10,C[C@H](CN1CCCC1)C(=O)c1ccc(C(F)(F)F)cc1,-1.44%
11,Clc1nc2ccccc2nc1Cl,-0.857% [at 78.8 µM]
12,CC(C)NC(=O)c1ccccc1N,5.6%
13,CCCc1nc(C)c2c(=O)[nH]c(-c3cc(S(=O)(=O)N4CCN(CC)CC4)ccc3OCC)nn12,-8.52%
14,Cc1cccc(C)c1NC(=O)CN1CCCC1,-6.32%
15,CC(COc1ccccc1)NC(C)C(O)c1ccc(O)cc1 (stereo not drawn),14.3%
16,NCCOCCOCCN,-8.21%
17,C=CC(=O)OCCCCCCCCCC,15.8%
18,Nc1ccc(F)cc1F,-1.45% [at 78.8 µM]
19,O=c1[nH]nc(-c2ccc([N+](=O)[O-])o2)o1,13.9%
20,CCN(CC)CC(=O)OCC(=O)[C@@]1(O)CC[C@H]2[C@@H]3CCC4=CC(=O)CC[C@]4(C)[C@H]3[C@@H](O)C[C@@]21C,2.87%

row,Structure (SMILES),"activity, negative = cytotoxic"
1,CCOC(OCC)OCC,-1.51%
2,Cc1ccc2ccccc2c1[N+](=O)[O-],-0.135%
3,C=CC(C)CCC=C(C)C (stereo not drawn),3.65%
4,COC(=O)/C=C/C(C)=C\C=C\C(C)=C\C=C\C=C(C)\C=C\C=C(C)\C=C\C(=O)O,-7.38%
5,CO[C@@H]1COCC[C@@H]1N[C@@H]1CC[C@@](C(=O)N2CCc3ncc(C(F)(F)F)cc3C2)(C(C)C)C1,-2.21%
6,CCCC(=O)OCc1ccccc1,1.16%
7,c1ccc(CCNc2nc(-c3ccccc3)cs2)cc1,-3.98%
8,C[C@]12CCC(=O)C=C1[C@@H]1C[C@@H]1[C@H]1[C@@H]3[C@@H]4C[C@@H]4[C@@]4(CCC(=O)O4)[C@@]3(C)CC[C@@H]12,-14.1%
9,O=C(OC1C[C@H]2CC[C@@H](C1)[N+]21CCCC1)C(O)(c1ccccc1)c1ccccc1 (stereo partly drawn),6.56%
10,N#Cc1ccc(CC(=O)c2cccc(C(F)(F)F)c2)cc1,-4.42%
11,CC(CC(C#N)(c1ccccc1)C(C)C)N(C)C (stereo not drawn),-15.3%
12,O=C(NC1CCN(CCc2c[nH]c3ccccc23)CC1)c1ccccc1,-2.26%
13,CCCCOC(=O)C(C)Oc1ccc(Oc2ccc(C(F)(F)F)cn2)cc1 (stereo not drawn),-0.515%
14,O=C(N[C@@H](Cc1ccccc1)[C@@H](O)C(=O)N1C[C@@H](O)[C@@H](O)C1)c1cc2cc(Cl)ccc2[nH]1,-2.19%
15,CC1(C)C(=O)NC(=O)N1CO,-0.168%
16,CCOc1cc(OCC)c(C(C)=O)cc1OCC,-11.4%
17,OCCOc1cccc(OCCO)c1,-0.425%
18,CC(C)=CCC/C(C)=C/C=N/O,-0.628%
19,CC(=O)Nc1ccn(C2COC(COC(=O)c3ccccc3)O2)c(=O)n1 (stereo not drawn),4.79%

# Assay: qHTS assay to identify small molecule agonists of the endoplasmic reticulum stress response signaling pathway (AID 1159516; active = well fitted activation curve with a large enough effect in the signal ratio in the repeat runs, not every such curve was filed as active; the % refers to the signal ratio)
# Conditions: ESRE-bla HeLa, ER stress beta-lactamase reporter, 5 h; series mostly up to 61 µM; activation: at the top concentration
# Summary of the method: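 An ESRE-bla HeLa cell assay: compounds were pin-transferred from DMSO onto overnight-plated cells and left 5 hr at 37 C. Substrate was then loaded for 2 hr at room temperature before reading fluorescence at 460 nm and 530 nm.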
row,Structure (SMILES),activation
1,Cc1nc(C)c(C)nc1C,2.15%
2,Cc1cc(C)c(C)c(O)c1,-0.754%
3,Cc1ccc(S(=O)(=O)NC(=O)NC2CCCC2)cc1,2.89%
4,OCCc1ccncc1,-0.0138%
5,C=C(C)C(=O)OCCCCCCCCCCOC(=O)C(=C)C,-0.315%
6,CCC1=C(C)CN(C(=O)NCCc2ccc(S(=O)(=O)NC(=O)NC3CCC(C)CC3)cc2)C1=O (stereo not drawn),-2.12%
7,Cc1ccc(Cl)c(OCC(O)CNC(C)(C)C)c1 (stereo not drawn),3.54%
8,O=C(C1CCCCC1)N1CC(=O)N2CCCc3ccccc3C2C1 (stereo not drawn),-2.42%
9,N#CCCCC(C#N)CCC#N (stereo not drawn),3.91%
10,C[C@H](CN1CCCC1)C(=O)c1ccc(C(F)(F)F)cc1,-1.39%
11,Clc1nc2ccccc2nc1Cl,-6.54% [at 78.8 µM]
12,CC(C)NC(=O)c1ccccc1N,-2.52%
13,CCCc1nc(C)c2c(=O)[nH]c(-c3cc(S(=O)(=O)N4CCN(CC)CC4)ccc3OCC)nn12,-5.98%
14,Cc1cccc(C)c1NC(=O)CN1CCCC1,-0.355%
15,CC(COc1ccccc1)NC(C)C(O)c1ccc(O)cc1 (stereo not drawn),3.62%
16,NCCOCCOCCN,0.413%
17,C=CC(=O)OCCCCCCCCCC,4.97%
18,Nc1ccc(F)cc1F,0.0879% [at 78.8 µM]
19,O=c1[nH]nc(-c2ccc([N+](=O)[O-])o2)o1,-1.59%
20,CCN(CC)CC(=O)OCC(=O)[C@@]1(O)CC[C@H]2[C@@H]3CCC4=CC(=O)CC[C@]4(C)[C@H]3[C@@H](O)C[C@@]21C,-1.57%

row,Structure (SMILES),activation
1,CCOC(OCC)OCC,-5.24%
2,Cc1ccc2ccccc2c1[N+](=O)[O-],-3.79%
3,C=CC(C)CCC=C(C)C (stereo not drawn),0.296%
4,COC(=O)/C=C/C(C)=C\C=C\C(C)=C\C=C\C=C(C)\C=C\C=C(C)\C=C\C(=O)O,-8.8%
5,CO[C@@H]1COCC[C@@H]1N[C@@H]1CC[C@@](C(=O)N2CCc3ncc(C(F)(F)F)cc3C2)(C(C)C)C1,-0.307%
6,CCCC(=O)OCc1ccccc1,1.07%
7,c1ccc(CCNc2nc(-c3ccccc3)cs2)cc1,5.6%
8,C[C@]12CCC(=O)C=C1[C@@H]1C[C@@H]1[C@H]1[C@@H]3[C@@H]4C[C@@H]4[C@@]4(CCC(=O)O4)[C@@]3(C)CC[C@@H]12,-5.3%
9,O=C(OC1C[C@H]2CC[C@@H](C1)[N+]21CCCC1)C(O)(c1ccccc1)c1ccccc1 (stereo partly drawn),-3.28%
10,N#Cc1ccc(CC(=O)c2cccc(C(F)(F)F)c2)cc1,-0.524%
11,CC(CC(C#N)(c1ccccc1)C(C)C)N(C)C (stereo not drawn),1.28%
12,O=C(NC1CCN(CCc2c[nH]c3ccccc23)CC1)c1ccccc1,-0.971%
13,CCCCOC(=O)C(C)Oc1ccc(Oc2ccc(C(F)(F)F)cn2)cc1 (stereo not drawn),-0.512%
14,O=C(N[C@@H](Cc1ccccc1)[C@@H](O)C(=O)N1C[C@@H](O)[C@@H](O)C1)c1cc2cc(Cl)ccc2[nH]1,-6.45%
15,CC1(C)C(=O)NC(=O)N1CO,0.959%
16,CCOc1cc(OCC)c(C(C)=O)cc1OCC,1.29%
17,OCCOc1cccc(OCCO)c1,2.24%
18,CC(C)=CCC/C(C)=C/C=N/O,4.87%
19,CC(=O)Nc1ccn(C2COC(COC(=O)c3ccccc3)O2)c(=O)n1 (stereo not drawn),-2.58%
